Sampled rows, rich in hits. Any-hit rate of the full collection: about 2.8%.
PP1 counter: PP1-alpha (human) inhibition in PP5 counter-screen; inhibition, % at 6.7 µM; P62136; 320,000 tested, 0.9% active; purified PP1alpha, OMFP fluorescence;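 active means inhibition above the mean inhibition of all tested compounds plus 3 SD, computed separately for each screening campaign, cut at about 15% in these data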
Rev-erbA mod: modulates human Rev-erb alpha binding to DNA | P20393 | activity, % at 10 µM | 370,000 tested, 0.79% active | Rev-erbα–FITC-DNA binding, fluorescence polarization, 90 min;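 active means activity above about 14%, limit read from the data; passing the limit was not always enough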
Target sequence (P20393 whole entry, looked up): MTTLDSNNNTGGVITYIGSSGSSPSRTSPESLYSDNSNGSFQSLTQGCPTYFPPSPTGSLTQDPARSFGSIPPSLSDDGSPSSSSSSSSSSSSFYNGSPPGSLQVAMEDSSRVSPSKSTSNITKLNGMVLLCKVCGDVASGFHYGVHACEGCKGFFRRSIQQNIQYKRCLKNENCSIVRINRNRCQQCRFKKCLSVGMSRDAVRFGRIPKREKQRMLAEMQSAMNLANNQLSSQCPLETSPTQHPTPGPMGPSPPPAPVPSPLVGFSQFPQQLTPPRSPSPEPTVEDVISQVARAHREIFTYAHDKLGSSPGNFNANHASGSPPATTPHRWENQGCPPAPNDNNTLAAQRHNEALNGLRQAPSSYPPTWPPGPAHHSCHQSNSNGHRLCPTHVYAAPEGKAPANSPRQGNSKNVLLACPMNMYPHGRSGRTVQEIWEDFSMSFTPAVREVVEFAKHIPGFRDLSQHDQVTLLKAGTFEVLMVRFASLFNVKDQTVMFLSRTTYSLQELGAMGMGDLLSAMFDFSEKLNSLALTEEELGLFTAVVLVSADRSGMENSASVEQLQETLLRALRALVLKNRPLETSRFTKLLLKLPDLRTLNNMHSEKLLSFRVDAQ
proKLK7 act: activates the human kallikrein-7 zymogen | 370,000 tested, 0.9% active | AID 652039 | purified proKLK7, EDANS-DABCYL substrate fluorescence; 100% is mature enzyme control, 0% vehicle | activation, % at 7 µM;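 active means activation above the mean of all tested compounds plus 3 SD, computed per campaign excluding outliers beyond control limits, cut at about 13% in these data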
JMJD2C inh: inhibitors of human GASC-1 (JMJD2C) demethylase; Q9H3R0; GST-JMJD2C(1-420) H3K9me3 demethylation, DELFIA europium; inhibition, % at 2.35 µM; 330,000 tested, 0.069% active;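 active means more than half of a compound's replicate wells show inhibition beyond 50%, single wells judged on their own value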;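 further: signal counts dimethyl H3K9 product captured on neutravidin plate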
PP5 primary: inhibitors of human protein phosphatase 5 (PP5). P53041. purified PP5c, OMFP substrate fluorescence. inhibition, % at 6.7 µM. 320,000 tested, 0.18% active. AID 1987;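 active means inhibition above the campaign's mean inhibition across all tested compounds plus 3 SD, cut at about 9.5% in these data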
PG9 Ab binder: PG9 antibody binding by small molecule; inhibition, % at 6.7 µM; 360,000 tested, 0.43% active; TR-FRET gp120-PG9 antibody binding; in the data active means inhibition above about 8.5%
PG9 binder conf: confirmation of small molecules binding HIV-1 gp120 antibody PG9. AID 651571. shares compounds with PG9 Ab binder. TR-FRET PG9 antibody binding, biochemical. inhibition, % at 6.7 µM. 1,500 tested, 90% active; in the data active means inhibition above about 9%
PGV04 Ab binding: binds control antibody PGV04 in PG9 binder counter-screen. shares compounds with PG9 Ab binder. TR-FRET PGV04 antibody-gp120 binding, biochemical. inhibition, % at 6.7 µM. 1,500 tested, 95% active; in the data active means inhibition above about 9.5%
PG9 bind DR: small molecules binding HIV-1 gp120 antibody PG9; shares compounds with PG9 Ab binder; TR-FRET PG9 antibody-gp120 binding inhibition; IC50, µM; 95 tested, under 10 active; AID 651848; in the data active means IC50 below about 10 µM
PGV04 DR counter: counter-screen for PG9 binders: binding to control antibody PGV04; TR-FRET binding to control antibody PGV04; AID 651937; 95 tested, 20% active; IC50, µM; shares compounds with PG9 Ab binder
PG126 DR counter: PG126 binding, dose response counter-screen; AID 651939; 95 tested, 20% active; IC50, µM; shares compounds with PG9 Ab binder; TR-FRET binding to antibody PG126, counterscreen
A number is an active result; i = inactive; nt = no result given. Unless noted, no stated cut-off is given here; in the data, active means IC50 below about 9 µM; inactive means the rest.

SMILES | PP1 counter | Rev-erbA mod | proKLK7 act | JMJD2C inh | PP5 primary | PG9 Ab binder | PG9 binder conf | PGV04 Ab binding | others
Cc1ccc(-c2nn(-c3ccccc3)cc2C(=O)OCC(=O)Nc2ncc(Cl)cc2Cl)cc1 | i | i | i | i | i | 20 | 12 | 27
O=c1[nH]c2cc3c(cc2cc1C(c1nnnn1C1CCCC1)N1CCSCC1)OCCO3 (stereo not drawn) | i | i | i | i | i | 21.4 | 41.6 | 28.8 | PG9 bind DR=i;PGV04 DR counter=7.99;PG126 DR counter=7.79
Cc1cccc(NC(=O)CSc2cccc[n+]2[O-])c1C | nt | i | i | i | nt | 16 | 9.3 | 11
S=c1nc(Cc2ccccc2)[nH]c2ccccc12 | i | i | i | i | i | 25 | 16 | 13 | PG9 bind DR=i;PGV04 DR counter=i;PG126 DR counter=i
Cc1cc(OCC(=O)NCCc2ccc(S(N)(=O)=O)cc2)c2c(C)c(C)c(=O)oc2c1 | i | i | i | i | i | 10 | 14 | 25
Cc1nn(CC(=O)Nc2ccc(Cl)cc2Cl)c(=O)c2ccccc12 | i | i | i | i | i | 9.1 | 25 | 40
O=C(C1=C(O)C(=O)N(CCN2CCOCC2)C1c1cccc(O)c1)c1cc2ccccc2o1 (stereo not drawn) | nt | i | i | nt | nt | i | nt | nt
O=C1COc2ccccc2C(c2nnnn2Cc2ccccc2)N1Cc1cccs1 (stereo not drawn) | nt | i | i | nt | nt | nt | nt | nt
CCOc1ccc(-n2c(SCC(=O)NCc3ccco3)nc3ccccc3c2=O)cc1 | i | i | i | i | i | 17 | 45 | 53
COC(=O)C1=C(C)N(Cc2cccc(C(F)(F)F)c2)C(=NCc2cc(OC)c(OC)c(OC)c2)NC1c1cccc(F)c1 (stereo not drawn) | nt | i | i | nt | nt | i | nt | nt
COc1ccc(C(=O)N2CCCC(CCC(=O)NCc3ccc(F)c(F)c3)C2)cc1F (stereo not drawn) | i | i | i | i | i | i | nt | nt
COc1ccc2c(C)cc(SCC(=O)NC3CCCC3)nc2c1 | nt | i | i | i | nt | 11 | 15 | 29
Cc1ccc(C2C(C(=O)c3cc4ccccc4o3)=C(O)C(=O)N2CCN2CCOCC2)cc1 (stereo not drawn) | i | i | i | i | i | 10 | 27 | 35
Cc1cc(NC(=O)c2cc(-c3ccccn3)nc3c(Cl)cccc23)no1 | i | i | i | i | i | 33 | 42 | 62
COc1ccc(S(=O)(=O)N2CCN(CC(=O)N3CCc4ccccc4C3)CC2)cc1OC | i | i | i | i | i | i | nt | nt
Cc1ccc(OCCC(=O)OCC(=O)c2ccc3c(c2)NC(=O)CO3)cc1 | i | i | i | i | i | 26.6 | 19.6 | 37.8
O=C(Oc1c(Br)cc(Br)c2cccnc12)N1CCCCC1 | i | i | i | i | i | 9.1 | 14 | 18
Cc1sc2nc(SCC(=O)NCc3ccco3)[nH]c(=O)c2c1C | i | i | i | nt | i | 28 | 29 | 42
Cc1ccc(C2NC(=O)c3n[nH]c(C)c32)cc1 (stereo not drawn) | nt | i | i | nt | nt | i | nt | nt
COc1cc(C(=O)Nc2ccc(NC(=O)c3ccccc3)nc2)cc(OC)c1OC | i | i | i | i | i | i | nt | nt
O=C(N/N=C/c1cccnc1)/C(=C\c1cccs1)NC(=O)c1ccccc1 | i | i | i | i | i | i | nt | nt
C#CCNC(=O)C[C@@H]1C(=O)N(CCc2ccc(Cl)cc2)C2=CCCCC[C@]21C(=O)OC | nt | i | i | nt | nt | nt | nt | nt
COc1ccc(/C=C/C(=O)Oc2cccc(/C=N/NC(=O)COc3c(C)cccc3C)c2)cc1 | i | i | i | i | i | 9.5 | 11 | 16
CC(=O)Nn1cc2c(c1-c1ccccc1)c(=O)n(C)c(=O)n2C | i | i | i | i | i | i | nt | nt
CCCN1C(=O)/C(=C\C=C2/Sc3ccccc3N2CCO)SC1=S | i | i | i | i | i | i | nt | nt
SMILES | PP1 counter | Rev-erbA mod | proKLK7 act | JMJD2C inh | PP5 primary | PG9 Ab binder | PG9 binder conf | PGV04 Ab binding | others
O=C1COc2ccc(C(=O)COC(=O)c3ncc(Cl)c(Cl)c3Cl)cc2N1 | i | i | i | i | i | 10.7 | 17.5 | 27.4
CCCN1C(=O)C(NC(C)=O)c2ccccc21 (stereo not drawn) | i | i | i | i | i | i | nt | nt
Cc1ccc(-c2cc(C(=O)N3CCCC3)c3ccccc3n2)s1 | i | i | i | i | i | i | nt | nt
CN(Cc1ccco1)C(=O)CN1C(=O)C2(OCCCO2)c2ccccc21 | nt | i | i | nt | nt | nt | nt | nt
COc1cccc2cc(C(=O)C3=C(O)C(=O)N(CCN4CCOCC4)C3c3cccc(Cl)c3)oc12 (stereo not drawn) | 23 | i | i | i | i | 18 | 27 | 38
COc1cccc(C2CC=C(C(=O)O)CN2S(=O)(=O)c2ccc(C)cc2)c1 (stereo not drawn) | nt | i | i | nt | nt | nt | nt | nt
N#Cc1c(-c2ccncc2)cc(-c2ccc(F)cc2)nc1N | i | i | i | i | i | 33 | 8.9 | 26
COc1ccc(CC(=O)Nc2sc3c(c2C(N)=O)CCCC3)cc1OC | i | i | i | i | i | i | nt | nt
CC(=O)CSc1nnc(-c2ccc(S(=O)(=O)N3CCCC3)cc2)n1C | i | i | i | i | i | i | nt | nt
O=C(O)c1ccccc1CSc1nnc2c(n1)[nH]c1ccccc12 | i | i | i | i | i | 11 | 21 | 24
COc1ccc(-c2[nH]c(-c3ccc(C(=O)O)cc3)nc2-c2ccccc2)cc1 | i | i | i | i | i | i | nt | nt
CC1CCN(C(=O)c2ncn3c2c(=O)[nH]c2ccc(Br)cc23)CC1 | nt | i | i | nt | nt | 9.1 | 14 | 18
Cc1c(C(=O)Nc2ccc(S(N)(=O)=O)cc2)oc2ccc(Cl)cc12 | i | i | i | i | i | i | nt | nt
COC(=O)C1=C(C)N(Cc2ccc(Cl)cc2)C(=S)NC1c1ccc(Cl)cc1 (stereo not drawn) | nt | i | i | nt | nt | i | nt | nt
CCCCCNC(=O)C(c1ccncc1)n1c(=O)c(-c2ccco2)nc2ccccc21 (stereo not drawn) | nt | i | i | nt | nt | 9.1 | i | i
S=c1[nH]c2ccccc2n2cccc12 | i | i | i | i | i | 23.3 | 16.7 | 14.6 | PG9 bind DR=i;PGV04 DR counter=i;PG126 DR counter=i
COc1ccc(CN2CCN(c3nc4ccccc4s3)CC2)cc1 | nt | i | i | i | nt | i | nt | nt
COc1ccc(-c2nnc(SCC(=O)NN=C(C)c3cccc4ccccc34)n2-c2ccccc2)cc1 | nt | i | i | nt | nt | nt | nt | nt
N#CCC[C@@H]1CC[C@]2(CCCN(Cc3ccccc3)C2)O1 | nt | i | i | nt | nt | nt | nt | nt
Cc1cccc(S(=O)(=O)Nc2cccc3c2C(=O)c2ccccc2-3)c1 | i | i | i | i | i | 11 | 15 | 17
CC1CCC2(CC1)CCN(CCCOC(=O)Nc1cccc(F)c1)C2=O (stereo not drawn) | nt | i | i | nt | nt | nt | nt | nt

From PubChem
